Results on five molecules are retold here after PubChem BioAssay.

A short description of test [1]: inhibitors of TNFa-induced NFkB p65 translocation, primary screen, imaging, HUVEC, MLSMR starter and 10KST1 sets (AID 438;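 active means inhibition above 20% together with a positive visual image hit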;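 further: compound added about 3h40 before a 20 min TNFalpha stimulation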;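 on inhibition: signal is the nuclear over cytoplasmic p65 intensity ratio per well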). Particulars: HUVEC TNFa-induced p65 nuclear translocation; cell count: measured here: nuclei count (cytotoxicity indicator), at 2.08 µM; inhibition: at 2 µM, stronger effect = higher value, 0% TNFa-plus-vehicle, 100% no-TNFa wells.
A short description of test [2]: reduction of polyQ htt aggregates in cells – imaging, exon1htt(103Q)mCFP cells, high-content imaging, primary screen (AID 483;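 active means visual image review flags a hit and inhibition of aggregation exceeds 20%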;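 further: compound exposure lasted 3 days before fixation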;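 on nuclei count: percent of the per-plate median nuclei count of sample wells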). Particulars: exon1htt(103Q)mCFP cell line, aggregate imaging, at 2 µM; inhibition of aggregation: stronger effect = higher value; nuclei count: measured here: cell count, toxicity.
Test [3] in a line: endothelial E-selectin expression blockers – imaging, HUVEC, immunofluorescence, MLSMR starter and 10KST1 sets, primary screen (AID 487;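 active means visually confirmed hit in the image check and inhibition above 20%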;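 on inhibition: signal is fraction of cell area covered by stained E-selectin grains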;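 on nuclei count: 100% = median nuclei count of all wells on the same plate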). Particulars: HUVEC TNFalpha-induced E-selectin immunofluorescence imaging, at 2 µM; inhibition: stronger effect = higher value; nuclei count: measured here: cell number, toxicity.
A short description of test [4]: Primary imaging screen for DUSP6 inhibitors that restore phospho-Erk in transfected HeLa cells, chemical complementation (AID 609;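 active means compounds giving at least 50% inhibition in the cell-based MKP-3 phosphatase rescue imaging test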;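 on inhibition: phospho-Erk level distribution per well compared with pooled transfected vehicle control wells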). The note with it: HeLa MKP-3 transfected, phospho-Erk imaging KS statistic, at 10 µM, cells stimulated with TPA for 15 min.
Test [5] concerns the target Dual specificity protein phosphatase 6 (Homo sapiens) (UniProt Q16828). The description is as above. The note with it: HeLa MKP-3 transfected, phospho-Erk imaging KS statistic; at 10 µM; stronger effect = higher value; cells stimulated with TPA for 15 min.
The target of test [6] is Voltage-gated potassium channel subunit beta-2 (Rattus norvegicus) (UniProt P62483). Kind of test: inhibitors of rat Kvbeta2 reductase activity – biochemical, NADPH fluorescence, primary screen (AID 622).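 Further: slope of raw intensity against log time taken from 70 to 1610 s.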 The note with it: recombinant KvBeta, 4-cyanobenzaldehyde reduction, at 10 µM, stronger effect = higher value.
For test [7] the target is unchanged. Kind of test: enhancers of rat Kvbeta2 NADPH turnover – biochemical, NADPH fluorescence, primary screen (AID 623;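 active means NADPH fluorescence slope more negative than the mean of all samples by about 3 SD, 99.7% confidence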;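 further: fluorescence intensity change per second fitted from 20 to 320 s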). Particulars: Recombinant KvBeta, NADPH fluorescence decrease slope, 10 min; at 10 µM; stronger effect = lower value.
Test [8] has as its target Muscarinic acetylcholine receptor M4 (Homo sapiens) (UniProt P08173). Nature of the test: M4-linked GIRK flux change, two-sided – cell-based, HEK293 M4/GIRK, thallium flux, BTC-AM, M4 allosteric agonist project, primary screen (AID 625;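 active means fluorescence slope after compound addition differing from the mean of all tested samples at 99.7% confidence, mostly higher but some lower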;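 further: thallium influx through GIRK channels coupled to M4 in HEK293 cells with BTC-AM dye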). The note with it: at 10 µM, actives lie on both sides.
Test [9] in a line: inhibitors of larval lipid processing in zebrafish, primary screen, whole organism, PED6 fluorescence, gall bladder and intestine (AID 686;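 active means a full or partial loss of lipid-probe fluorescence in the fish gall bladder, intestine or both, judged by eye; inactive means no fluorescence loss, or compound toxic to the fish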;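 further: larvae 5 to 7 days old with five fish per well; signal comes from phospholipase A2 cleavage of quenched PED6 carried via bile; overnight exposure to compound and PED6 before scoring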). Particulars: Zebrafish larvae PED6 lipid processing, fluorescence scoring; screened at 20 µM (by protocol).
Test [10] can be described thus: loss of swimming-algae plug formation – whole organism, Chlamydomonas reinhardtii, WT vs cilia-less mutant, absorbance, 96-well, primary screen (AID 463189;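 active means inhibition at or above 50% relative to wild type and mutant plate controls; inactive means inhibition below 50%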;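 further: 0% = wild type cc124 cells in DMSO and 100% = ciliumless bld1 mutant cells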). The note with it: Chlamydomonas reinhardtii gravitaxis, OD600 absorbance, 2 days; at 10 µM; stronger effect = higher value.
Test [11] can be described thus: blockers of RIG-like receptor reporter activation – cell-based, Sendai virus stimulus, luciferase, 10K MLSCN set, TLR/RLR signaling modifier project, primary screen (AID 602276;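 active means inhibition at or above 50% at 10 µM; inactive means inhibition below 50%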;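 further: firefly luciferase from ISG56 promoter only with Renilla not read in this screen; 0% = Sendai virus plus DMSO and 100% = medium plus DMSO without virus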). Particulars: HEK293 RL24 IRF3 luciferase reporter, at 10 µM, stronger effect = higher value.
Test [12] in a line: TLR3 IRF3 reporter activation blockers – cell-based, poly I:C stimulus, luciferase, 10K MLSCN set, primary screen (AID 602277;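 active means inhibition of the reporter signal at or above 50%; inactive means inhibition below 50%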). Particulars: HEK293-TLR3 RL24 IRF3 luciferase reporter, at 10 µM, stronger effect = higher value. On the technique in general: A reporter such as luciferase makes a cellular process visible.
For test [13], the target named is Alpha-2C adrenergic receptor (Homo sapiens) (UniProt P18825). Nature of the test: compounds altering alpha2C-coupled GIRK flux – cell-based, HEK293 alpha2C/GIRK1/2, thallium flux, primary screen (AID 624;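 active means fluorescence slope after compound addition differing from the mean of all screened samples at 99.7% confidence, in either direction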;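 further: slope of fluorescence ratio to pre-addition baseline per second over 15 to 24 s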). The note with it: thallium flux BTC fluorescence, at 10 µM, actives lie on both sides.
Where [14] appears, read: measured here: cell density z-score.
The mark [15] stands for this setting: measured here: nuclear c-Myc green intensity z-score.
Setting [16] is: measured here: nuclear pErk red intensity z-score, stronger effect = higher value.

The structures appear in SMILES notation. Calls of active or inactive are those of the source.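 How the source made its calls, unless noted: active means fluorescence slope higher than the sample average by over 3 SD (cut at about -0.22 in these data, passing the limit was not always enough); inactive means the rest.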

Sequence of Muscarinic acetylcholine receptor M4 (Homo sapiens) (P08173 whole entry, looked up): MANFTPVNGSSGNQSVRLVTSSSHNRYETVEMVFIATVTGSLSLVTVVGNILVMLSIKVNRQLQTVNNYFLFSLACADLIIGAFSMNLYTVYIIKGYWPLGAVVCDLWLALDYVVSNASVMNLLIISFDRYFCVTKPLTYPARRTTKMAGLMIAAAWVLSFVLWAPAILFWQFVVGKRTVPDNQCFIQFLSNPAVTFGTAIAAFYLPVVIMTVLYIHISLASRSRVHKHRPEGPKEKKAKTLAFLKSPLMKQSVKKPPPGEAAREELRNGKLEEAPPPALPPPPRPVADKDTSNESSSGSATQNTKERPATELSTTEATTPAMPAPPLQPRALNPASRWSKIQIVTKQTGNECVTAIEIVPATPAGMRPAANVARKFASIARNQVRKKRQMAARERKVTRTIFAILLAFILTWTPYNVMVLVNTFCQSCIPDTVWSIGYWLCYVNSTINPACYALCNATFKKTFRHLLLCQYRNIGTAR
Sequence of Dual specificity protein phosphatase 6 (Homo sapiens) (Q16828 whole entry, looked up): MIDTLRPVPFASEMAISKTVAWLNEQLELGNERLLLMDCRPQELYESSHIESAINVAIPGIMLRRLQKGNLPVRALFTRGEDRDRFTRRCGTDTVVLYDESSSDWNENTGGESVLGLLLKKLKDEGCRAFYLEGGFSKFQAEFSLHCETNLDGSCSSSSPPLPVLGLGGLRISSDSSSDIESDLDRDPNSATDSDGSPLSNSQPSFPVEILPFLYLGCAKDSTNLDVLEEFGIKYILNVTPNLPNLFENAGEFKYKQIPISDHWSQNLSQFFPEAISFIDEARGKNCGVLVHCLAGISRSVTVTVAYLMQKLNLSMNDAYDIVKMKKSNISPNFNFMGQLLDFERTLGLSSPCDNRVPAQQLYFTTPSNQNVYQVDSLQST
Sequence of Voltage-gated potassium channel subunit beta-2 (Rattus norvegicus) (P62483 whole entry, looked up): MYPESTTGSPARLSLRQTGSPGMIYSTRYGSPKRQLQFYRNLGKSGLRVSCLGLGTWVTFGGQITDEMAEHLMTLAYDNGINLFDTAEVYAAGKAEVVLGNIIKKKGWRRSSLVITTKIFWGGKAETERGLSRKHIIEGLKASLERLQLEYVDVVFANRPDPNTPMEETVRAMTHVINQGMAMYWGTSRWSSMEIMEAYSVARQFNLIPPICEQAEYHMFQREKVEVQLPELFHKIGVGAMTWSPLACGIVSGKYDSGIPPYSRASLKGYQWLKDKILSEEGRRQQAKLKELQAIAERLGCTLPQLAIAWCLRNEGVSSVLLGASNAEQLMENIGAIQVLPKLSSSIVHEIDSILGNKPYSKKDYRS
Sequence of Alpha-2C adrenergic receptor (Homo sapiens) (P18825 whole entry, looked up): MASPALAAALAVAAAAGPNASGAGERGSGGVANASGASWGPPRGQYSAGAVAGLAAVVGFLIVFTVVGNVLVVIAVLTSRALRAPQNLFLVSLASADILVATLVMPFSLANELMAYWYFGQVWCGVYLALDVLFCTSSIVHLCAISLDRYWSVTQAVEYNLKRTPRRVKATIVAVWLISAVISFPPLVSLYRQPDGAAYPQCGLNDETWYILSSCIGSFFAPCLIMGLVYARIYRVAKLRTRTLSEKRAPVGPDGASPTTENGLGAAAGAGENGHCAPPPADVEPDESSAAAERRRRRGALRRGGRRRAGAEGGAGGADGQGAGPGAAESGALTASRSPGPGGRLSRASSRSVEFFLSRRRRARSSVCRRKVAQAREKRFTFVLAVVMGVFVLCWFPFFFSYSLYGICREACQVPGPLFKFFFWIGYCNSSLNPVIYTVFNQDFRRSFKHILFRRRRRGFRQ

As to `c1ccc2c(c1)[nH]c1c(N3CCC4(CC3)OCCO4)ncnc12`, the cell count in [1] came to 543. The inhibition in [1] is -0.4% (inactive); in test [3], -72.3% (inactive); in test [5], -6.59% (inactive); in [10] it was -1.55% (inactive); in test [11] it was 2.08% (inactive); in test [12], -40% (inactive). The inhibition of aggregation in test [2] is -24.1% (inactive). Also, the nuclei count stood at 94.4% in test [2] and 119% in test [3]. For the same molecule, the z-score in test [4] (setting [14]) was -0.995; in test [4] (setting [15]), 0.207; in test [4] (setting [16]), -1.27. Besides, the values for the fluorescence slope in [6] and in test [8] were -0.384 (inactive) and 0.00574 (inactive), respectively. For the same molecule, in test [7], the NADPH fluorescence slope is -3.4e-05 (inactive). The call in [9] was inactive.

Regarding `CC(=O)C1=C(O)C(=O)N(c2ccc(C(=O)O)cc2)C1c1ccccc1` (stereo not drawn), the cell count in [1] stood at 669. In addition, the inhibition in [1] was 4.5% (inactive); in test [3] it was -53.3% (inactive); in [5], 2.46% (inactive); in test [10], -2.45% (inactive); in test [11], 16.8% (inactive); in test [12], 17.1% (inactive). The inhibition of aggregation in test [2] was 10.3% (inactive). Also, the nuclei count in test [2] stood at 101%; in test [3], 112%. Moreover, the z-score in test [4] (setting [14]) was 1.33; in [4] (setting [15]), -0.568; in test [4] (setting [16]), -0.179. The fluorescence slope was -0.428 (inactive) in test [6] and 0.00575 (inactive) in [8]. In test [7], the NADPH fluorescence slope is -5.9e-06 (inactive). Further, in [9], the result was inactive.

Take `Cc1c(O)c(CN2CCCCC2)cc2c3c(c(=O)oc12)CCC3`: in [1], the cell count turned out to be 706. Moreover, the inhibition in test [1] is -5.5% (inactive); in test [3], -1.4% (inactive); in [5] it was -10.6% (inactive); in test [10] it was 1.32% (inactive); in test [11], 12.6% (inactive); in test [12] it was 14.9% (inactive). Further, in test [2], the inhibition of aggregation was 2.7% (inactive). Further, the nuclei count in test [2] is 106%; in test [3] it was 130%. Also, the z-score in test [4] (setting [14]) is 0.172; in test [4] (setting [15]), -1.04; in test [4] (setting [16]), -0.433. In addition, the fluorescence slope in test [6] was -0.00734 (inactive); in [8], 0.00439 (inactive). Besides, the NADPH fluorescence slope in [7] is -1.2e-06 (inactive). In test [9], the molecule was classed as inactive.

For `COc1ccc2c(c1)n([O-])c1c([n+]2=O)CCC1`, in test [1], the cell count worked out at 640. For the same molecule, the inhibition was -4.7% (inactive) in test [1]; -56.2% (inactive) in [3]; 3.49% (inactive) in [5]; -9.94% (inactive) in test [10]; -10.3% (inactive) in test [11]; 99.2% (active) in test [12]. In addition, the inhibition of aggregation in test [2] is -32.6% (inactive). In addition, the nuclei count in test [2] worked out at 113%; in test [3], 108%. In addition, the z-score in test [4] (setting [14]) is -0.812; in test [4] (setting [15]) it was 2.02; in test [4] (setting [16]), -1.59. Besides, the values for the fluorescence slope in test [6] and in [8] were -0.367 (inactive) and 0.00434 (inactive), respectively. In addition, the NADPH fluorescence slope in test [7] is -3.5e-05 (inactive). Also, the result in test [9] was inactive.

With `Cc1noc(NS(=O)(=O)c2ccc(N)cc2)c1C`, the cell count in [1] was 559. The inhibition was -7.4% (inactive) in [1]; -149% (inactive) in test [3]; 5.42% (inactive) in [5]; -6.69% (inactive) in [10]; -9.57% (inactive) in [11]; -11.4% (inactive) in test [12]. In test [3], this molecule registered a nuclei count of 114%. In addition, the z-score in test [4] (setting [14]) was 0.375; in test [4] (setting [15]), -0.266; in [4] (setting [16]), -1.23. Besides, the fluorescence slope in test [6] was -0.478 (inactive). For the same molecule, the NADPH fluorescence slope in [7] was 2.4e-05 (inactive). For the same molecule, the slope in test [13] was 0.00419 (inactive). Moreover, the molecule was called inactive in test [9].

What is called inhibition is the relative decrease from the control value, in per cent.
